Measured values from PubChem BioAssay.
Values without a mark were called inactive. How the calls were made is not given here.

Test system: Aerobactin synthetase IucA (Klebsiella pneumoniae hvKP1)
Experiment: Biochemical IucA enzyme inhibition primary screen of the Spectrum library (AID 1346200);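 further: 100% = wells without compound and 0% = wells lacking enzyme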
Details: malachite green pyrophosphate, A620, at 8 µM, active compounds read low

Row | Compound | activity remaining [%]
1 | S=c1[nH]c2ccccc2s1 | 99.3
2 | CC(=O)Oc1ccc2c(c1)CCC1C2CC[C@@]2(C)C1CC[C@@H]2OC(C)=O (stereo partly specified) | 120
3 | C[C@]12CCc3occc3C1CC[C@@]13C[C@@H](CCC12)[C@@](O)(CO)C3 (stereo partly specified) | 93.4
4 | CON | 103
5 | O=C(/C=C/c1ccc(O)cc1)c1ccccc1O | 109
6 | CCN1C[C@]2(OC(=O)c3ccccc3NC(C)=O)CCC(OC)[C@]34C1[C@H](CC23)[C@@]1(O)CC(OC)[C@H]2CC4C1(O)[C@H]2OC (stereo partly specified) | 95.9
7 | O=C(O)CCCCCCCCCCCCC1C=CCC1 (stereo unspecified) | 118
8 | O=C(/C=C(\O)c1ccccc1)c1ccccc1O | 120
9 | O=C(O[C@@H]1Cc2c(O)cc(O)cc2O[C@@H]1c1cc(O)c(O)c(O)c1)c1cc(O)c(O)c(O)c1 | 113
10 | COC(=O)c1c(C)cc(OC)cc1O | 98.9
11 | COc1c2occc2c(OC)c2c(=O)cc(C)oc12 | 116
12 | CC(=O)Oc1c2c(c3c(c1CC=C(C)C)O[C@]14C(=C[C@@H]5CC1C(C)(C)OC4(C/C=C(\C)C(=O)O)C5=O)C3=O)OC(C)(CCC=C(C)C)C=C2 (stereo partly specified) | 112
13 | COc1c2c(cc3occ(-c4ccc5c(c4)OCO5)c(=O)c13)OC(C)(C)C=C2 | 111
14 | NC(N)=NS(=O)(=O)c1ccc(N)cc1 | 98.6
15 | CC(C)c1ccc2c(c1)CCC1[C@](C)(CN)CCC[C@]21C (stereo partly specified) | 111
16 | CNC[C@@H](O)c1ccc(O)c(O)c1 | 115
